Assay outcomes deposited in PubChem by National Center for Advancing Translational Sciences (NCATS).
Compounds with a hit are over-represented: about 8.9% of the library has one in this group of screens.
MCF10A rerep = inducers of DNA re-replication in MCF 10A breast cells. 2.9% of 350,000 active. MCF 10A DNA re-replication, Hoechst nuclear intensity, 48 h. AID 624296. Potency, µM (titrated, usually from 46.1 µM), actives largely listed as activators; further: nearly all actives have a fitted effect of over 50% in size
DRD3 agonist = D3 dopamine receptor (human) agonism | P35462 | D3R DiscoveRx beta-arrestin cells, luminescence, 90 min | max activation, % | 0.58% of 410,000 active | AID 652048; in the data active means max activation above about 30%
Target sequence (P35462 whole entry, looked up): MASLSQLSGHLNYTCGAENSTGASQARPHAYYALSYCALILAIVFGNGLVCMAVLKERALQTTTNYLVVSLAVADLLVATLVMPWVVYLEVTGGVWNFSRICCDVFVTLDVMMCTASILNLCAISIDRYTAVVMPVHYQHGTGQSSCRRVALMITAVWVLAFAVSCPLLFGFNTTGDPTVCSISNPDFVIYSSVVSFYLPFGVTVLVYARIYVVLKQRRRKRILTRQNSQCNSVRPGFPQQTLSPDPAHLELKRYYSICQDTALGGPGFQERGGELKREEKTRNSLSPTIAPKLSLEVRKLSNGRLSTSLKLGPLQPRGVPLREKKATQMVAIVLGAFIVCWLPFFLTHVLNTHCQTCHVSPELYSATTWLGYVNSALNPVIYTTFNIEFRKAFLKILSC
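Cells at 1500/well, incubated overnight, then treated with pinned compounds (dopamine as control) for 90 min at 37 degrees C. DiscoveRx reagent added for 30 - 60 minutes at room temperature; luminescence read.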
KB-3-1 tox = KB-3-1 parental cell cytotoxicity; KB-3-1 viability, CellTiter-Glo ATP luminescence, 72 h; Potency, µM (top dose mostly 46.1 µM), hits mostly cytotoxic; 1.4% of 400,000 active; AID 1347075; further: nearly all actives have a fitted effect of over 60% in size
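72 h, 37 °C compound treatment of KB-3-1 parental cells; CellTiter-Glo added, 10 min, luminescence read. Data corrected against DMSO-only plates and normalized before curve fitting.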
DRD3 antagonist = antagonists of human D3 dopamine receptor; P35462; D3R cells, DiscoveRx beta-arrestin luminescence, antagonist mode; active compounds read low; max response, negative = inhibition, %; 2.5% of 360,000 active; AID 652054; in the data active means max response below about -50%; inconclusive means no clear call, values can overlap the other calls
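Cells plated overnight at 1500 cells/well, then exposed to library compounds with dopamine controls for 90 minutes at 37 degrees C. DiscoveRx reagent added for 30–60 minutes at room temperature; luminescence read, quantitative HTS format.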
KB-V1 MDR tox = KB-V1 MDR subline cytotoxicity. AID 1347076. Potency, µM (titrated, usually from 46.1 µM), most hits filed as cytotoxic. 3.4% of 400,000 active. KB-V1 MDR cells viability, CellTiter-Glo, 72 h; further: nearly all actives have a fitted effect of over 60% in size
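Potencies derive from concentration-effect curves fitted to normalized luminescence (CellTiter-Glo) of KB-V1 cells treated for 72 h at 37 degrees C in phenol-red-free DMEM containing 10% FBS.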
SW480 rerep = DNA re-replication induction in SW480 cells; Potency, µM (top dose mostly 46.1 µM), actives largely listed as activators; 1.8% of 340,000 active; SW480 DNA re-replication, Hoechst DNA content imaging, 48 h; further: nearly all actives have a fitted effect of over 55% in size
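Treated cells incubate 48 hr (37 C, 5% CO2), are stained 40 min with Hoechst, and nuclear fluorescence is enumerated; a rise in nuclei with high DNA signal marks re-replication.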
Numbers stand for hits; - = inactive; ? = inconclusive; . = not tested or not shown; ! = not confirmed by another sample; [ ] = dose if it differs, or a comment. Unless noted, the call rests on the fitted dose curve; in most records, active means well fitted curve in the direction sought with a large enough effect; inconclusive means small, poorly fitted or top-dose-only effect, or another doubt; inactive means no such curve, though single readings can be large; an effect the other way counts as inactive or inconclusive.

SMILES	MCF10A rerep	DRD3 agonist	KB-3-1 tox	DRD3 antagonist	KB-V1 MDR tox	SW480 rerep
CC(C)(c1ccccc1)c1ccc(OCCCN2CCNCC2)cc1	?	-	?	-	-	?
CCOc1cc(CN2CCSCC2)ccc1O	-	-	-	?	-	-
Cc1oc(-c2ccc(C(=O)Nc3ccccc3F)cc2)nc1COc1ccccc1	.	-	-	.	-	.
CC(=O)c1c(C)n(CC(=O)NCc2ccc3c(c2)OCO3)c2ccccc12	?	-	16µM	-	2.9µM	?
CCOc1ccc2cc(C3CC(c4ccco4)=NN3S(=O)(=O)c3ccccc3)c(Cl)nc2c1 (stereo unspecified)	-	-	-	-	5.8µM	-
CCOc1[nH]n(-c2ccccc2)c(=O)c1C=Nc1ccccc1	23µM	-	-	-	?	?
Cc1noc(C)c1C(=O)N1CCN(c2ccc(OCc3ccccc3)cc2)CC1	?	-	?	-	15µM	-
Cc1ccc(CNC(=O)c2ccc(Cn3nc(C)c(Cl)c3C)o2)cc1	-	-	-	-53	-	-
CC(=O)Nc1cccc(C(=O)Nc2cccc3ncccc23)c1	-	-	-	-	-	-
COc1cc(C(=O)Nc2ccc(Nc3ccccc3)cc2)cc(OC)c1OC	21µM	-	-	-	-	-
O=C(O)C1CCCN(S(=O)(=O)c2ccccc2[N+](=O)[O-])C1 (stereo unspecified)	-	-	-	-	?	-
COc1cccc(C2=NOC(C(=O)Nc3cccnc3)C2)c1 (stereo unspecified)	-	-	-	-	16.4µM	-
Cc1cccc(-c2noc(-c3ccc(NCc4ccccc4)c([N+](=O)[O-])c3)n2)c1	.	-	-	.	-	.
CCOc1ccccc1NC(=O)c1cc(-c2ccccn2)nc2ccccc12	?	-	18.4µM	-	?	?
CCOC(=O)c1sc(NC(=O)c2cccc(S(=O)(=O)N3CCc4ccccc43)c2)c(C#N)c1C	-	-	21µM	-	-	-
CC(C)(CC(=O)OCC(=O)Nc1ccc(F)c(Cl)c1)CC1=NS(=O)(=O)c2ccccc2N1	.	-	-	.	-	.
CCOC(=O)c1ccc(N2CC(O)=C(c3nc4ccccc4c(=O)[nH]3)C2=N)cc1	20.6µM	-	-	-	-	-
O=C(O)c1ccc(C=C(c2nc3ccccc3s2)c2nc3ccccc3s2)cc1	18µM	-	?	?	?	-
O=C(NC1CCCCCC1)c1cccc(COCC(F)(F)F)c1	-	-	-	-	23µM	-
COc1cccc2cc(-c3nc(-c4ccccc4F)no3)c(=O)oc12	.	-	.	.	.	.
COc1ccccc1NC(=O)CN1CCN(c2ccccc2OC)CC1	-	-	-	-	-	-
Cc1cc(OCC(=O)NNC(=S)NC(=O)c2ccc(Br)o2)ccc1Cl	-	-	-	-	-	-
COc1ccc(N2CC(NC(=O)/C=C\c3ccccc3)CC2=O)cc1 (stereo unspecified)	.	-	.	.	.	.
O=C(C1=C[C@H](c2csc3ccccc23)C[C@H](OCc2ccc(CO)cc2)O1)N1CCN(Cc2ccc3c(c2)OCO3)CC1	23µM	-	-	-	-	-[9.22 µM]
Cc1sc2ncnc(SCC(=O)N3c4ccccc4Sc4ccc(Cl)cc43)c2c1C	-	-	-	-	-	-
SMILES	MCF10A rerep	DRD3 agonist	KB-3-1 tox	DRD3 antagonist	KB-V1 MDR tox	SW480 rerep
c1ccc(-c2nc(-c3ccco3)n3ccccc23)cc1	21µM	-	-	-	-	?
O=C(Cn1ncc2ccsc2c1=O)N1CCN(c2ccc(Cl)cc2)CC1	.	-	?	.	20.6µM	.
COC(=O)c1ccccc1NC(=O)Cn1c(=O)n(CCCC(=O)NCc2ccccc2Cl)c(=O)c2ccccc21	.	-	-	.	-	.
Cc1ccc(N2CC(NC(=O)c3ccc(S(=O)(=O)N4CCOCC4)cc3)CC2=O)cc1C (stereo unspecified)	.	-	.	.	.	.
Cc1ccccc1NC(=S)NCCc1ccccc1	?	-	-	-	16.4µM	?
C=Cc1ccc(S(=O)(=O)O)cc1	-	-	.	.	.	-
C[C@H](NC(=O)c1nc[nH]c1C(=O)N[C@@H](Cc1ccccc1)C(=O)OC(C)(C)C)C(=O)OC(C)(C)C	?	-	?	-	?	-
CC(=O)OCCN1c2ccccc2Sc2cnccc21	.	-	12µM	-	15µM	.
COc1ccc(-c2nnc(SCc3csc(N)n3)n2C)cc1	-	-	-	-	-	-
Cc1ccc(C(=O)Cc2ccccc2)o1	-	-	-	-	-	1.03µM
CN(C)S(=O)(=O)N(CC(=O)NCCSc1ccccc1)c1ccccc1	.	-	-	.	-	.
CN(C)c1ccc(CN(C(=O)C2COc3ccccc3O2)C2CCS(=O)(=O)C2)cc1 (stereo unspecified)	?	-	-	-	18µM	-
COc1ccc(/C=N/NC(=O)c2sc3nc(C)cc(C)c3c2N)cc1	5.8µM	-	-	-	-	?
Cc1ccc(Cl)cc1N1C(=O)N(Cc2ccc(C#N)cc2)c2ccccc2S1(=O)=O	.	-	-	.	-	.
OC(COCc1ccccc1)CN1CCc2ccccc2C1 (stereo unspecified)	-	-	-	-65	-	.
CCN(CC)C(=O)CSc1nc2ccccc2c(=O)n1OC	-	-	-	-	-	-
CCOC(=O)CSc1nc2ccccc2c(=O)n1NC(=O)c1ccccc1	-	35	-	-	?	-
Cc1cccc2cc(C#N)c(NCCCNS(=O)(=O)c3ccc(Cl)cc3)nc12	?	-	?	-	9.2µM	16.4µM
CCN(c1ccccc1)S(=O)(=O)c1cccc(C(=O)NCC(c2ccc(OC)cc2)N2CCCCC2)c1 (stereo unspecified)	.	-	-	-122	-	.
Cn1c(=O)oc2cc(S(=O)(=O)Nc3cccc(C(=O)O)c3)ccc21	-	-	-	-	-	-
COc1ccc(CCNS(=O)(=O)c2ccc(N3CCCCS3(=O)=O)cc2)cc1	.	-	-	.	-	.
CCN(CC)C(=O)c1ccc2nc3ccccc3nc2c1	?	-	5.8µM	-63.2	16.4µM	5.17µM
Cc1ccc(N(CC2=NCCN2)c2cccc(O)c2)cc1	-	-	?	-63!	-	?
CCCOc1ccc2c(c1)C(=NN=C(N)N)c1cc(OCCC)ccc1-2	?	-	?	-	?	18µM
Cc1cc2nc(-c3cccc(NC(=O)CSc4ccc(Cl)cc4)c3)oc2cc1C	.	-	-	.	-	.
Cc1nnc(Sc2cc(NCCO)c([N+](=O)[O-])c3nonc23)s1	?	-	-	-60.1	?	-
CS(=O)(=O)N(CC(=O)N1CCCCCC1)c1cccc(Br)c1	-	-	-	-	21µM	-
